# Compound activity from PubChem.
# HIF activator: HIF pathway transcriptional activation | activation, % at 7.5 µM (by protocol) | AID 1910 | 0.32% of 300,000 active | U2OS HRE-luciferase reporter, luminescence; normalized: DMSO 0%, desferrioxamine 100%;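 active = mean activation of at least 10% of the iron chelator positive control signal, with at least half of replicates also reaching 10%; inconclusive = mean and replicate majority disagree about reaching 10%; inactive = mean and most replicates under 10%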
# AI-2 QS mod: modulators of Vibrio harveyi AI-2 quorum sensing system. Vibrio harveyi JMH597 AI-2 luminescence/OD600 ratio, 9 h; active compounds read low; strain lacks LuxN and CqsS sensors; 0 = neutral-control median. activity change, % at 7.5 µM. 0.4% of 300,000 active; in the data active = activity change below about -75%, passing the limit was not always enough; inconclusive = no clear call, values can overlap the other calls;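 also: luminescence divided by OD600 gain over 9 h not by final OD600 alone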
# CHT inh: inhibitors of human choline transporter CHT. CHT-expressing cells, membrane potential dye, choline response; active compounds read low. B-score at 10 µM. 0.86% of 310,000 active. AID 488975;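 active = B-score over 3 SD under the library average, and starting fluorescence ratio not unusually high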;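 also: choline stimulus applied at its EC90 after an EC20 pre-addition; B-score computed on integrated fluorescence ratio after choline addition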
# Target sequence (Q9GZV3 whole entry, looked up): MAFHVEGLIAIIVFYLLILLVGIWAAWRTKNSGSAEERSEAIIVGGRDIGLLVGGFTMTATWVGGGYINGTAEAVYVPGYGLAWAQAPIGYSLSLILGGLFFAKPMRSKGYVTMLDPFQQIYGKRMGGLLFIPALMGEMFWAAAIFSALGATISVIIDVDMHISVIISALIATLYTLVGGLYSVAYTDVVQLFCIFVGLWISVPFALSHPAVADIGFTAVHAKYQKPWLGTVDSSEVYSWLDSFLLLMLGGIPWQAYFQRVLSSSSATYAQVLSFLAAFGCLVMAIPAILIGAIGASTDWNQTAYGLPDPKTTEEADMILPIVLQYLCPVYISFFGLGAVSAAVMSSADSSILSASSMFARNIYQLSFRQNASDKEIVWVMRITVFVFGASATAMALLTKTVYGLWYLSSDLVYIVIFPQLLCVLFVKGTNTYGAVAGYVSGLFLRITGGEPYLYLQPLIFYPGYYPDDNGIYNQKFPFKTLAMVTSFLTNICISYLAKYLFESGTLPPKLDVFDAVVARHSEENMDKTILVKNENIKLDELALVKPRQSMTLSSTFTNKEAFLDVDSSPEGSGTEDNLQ
# VLA-4 inh: inhibition in a human VLA-4 binding assay; P13612; inhibition, % (about 7 µM as worked out from the volumes in the protocol); AID 2557; 0.2% of 330,000 active; VLA-4 expressing cells, ligand binding flow cytometry; in the data active = inhibition above about 50%
# CHT PAM: human CHT allosteric activation | Q9GZV3 | CHT-expressing cells, membrane potential dye, choline EC20; active compounds read high; LV-AA mutant CHT in HEK293 cells | B-score at 10 µM | 0.49% of 310,000 active | AID 488977;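 active = initial fluorescence not abnormally high and integrated response B-score, plate-corrected, over 3 SD above library mean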
# Platelet DG rel: platelet dense granule release activity; inhibition, %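 (compounds screened at 7.5 µM in platelet-rich plasma)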; human platelet-rich plasma, SFLLRN dense granule ATP release, luminescence; AID 1663; 0.22% of 300,000 active;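 active = mean replicate score, as percent of positive control, at or above 50; inconclusive = mean below 50 but at least one replicate at or above 50; inactive = mean and every replicate below 50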
# JMH597 growth: retest Vibrio harveyi JMH597 growth inhibition. shares compounds with AI-2 QS mod. AID 2726. growth inhibition, % at 7.5 µM. 1% of 750 active. OD600 absorbance, 9 h; lacks LuxN and CqsS sensors;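 active = every replicate shows growth inhibition above 50%; inconclusive = at least half, but not all, replicates pass that cutoff; inactive = fewer than half of replicates pass it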
# BB721 lum counter: retest counter-screen: lowers luminescence of constitutive-QS Vibrio harveyi BB721; shares compounds with AI-2 QS mod; 9 h; inhibition, % at 7.5 µM; 95% of 750 active; AID 2727;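 active = inhibition above about 80% in every replicate, not just on average, limit read from the data; inconclusive = at least half of replicates past the limit, but not all; inactive = fewer than half of replicates past the limit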
# BB721 growth rt: retest: inhibitors of Vibrio harveyi BB721 growth. shares compounds with AI-2 QS mod. OD600 absorbance, 9 h. growth inhibition, % at 7.5 µM. 3% of 750 active. AID 2728;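 active = every replicate shows growth inhibition above 50%; inconclusive = at least half but not all replicates above 50% inhibition; inactive = under half of replicates above 50% inhibition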
# JMH597 AI-2 mod: Vibrio harveyi AI-2 signaling luminescence modulation – JMH597 strain, confirmation. 97% of 750 active. inhibition, % at 7.5 µM. Vibrio harveyi JMH597 AI-2 quorum sensing luminescence, 9 h; luxN and CqsS knockout, AI-2 only. shares compounds with AI-2 QS mod;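 active = every replicate shows more than 75% inhibition of signal versus neutral control wells; inconclusive = half to three quarters of replicates exceed 75% inhibition; inactive = fewer than half of replicates exceed 75% inhibition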
# Hits are given with their value; n = inactive; u = inconclusive; x = no result given. In the library only some 2.2% were active in any assay of this set; here they are far more common.
SMILES,HIF activator,AI-2 QS mod,CHT inh,VLA-4 inh,CHT PAM,Platelet DG rel,JMH597 growth,BB721 lum counter,BB721 growth rt,JMH597 AI-2 mod
CC(Cc1cccnc1)NC(=O)c1cc(COc2c(F)cccc2F)on1 (centres undefined),n,u,n,n,n,n,n,88,n,92
CCNC(=S)NNC(=O)c1cc(-c2cccc(OCC)c2)nc2ccccc12,n,n,n,n,n,n,x,x,x,x
CC(C)(C)c1csc(NC(=O)Cn2cnc3ccccc3c2=O)n1,n,-95,n,n,n,n,n,97,n,98
O=C(O)c1ccc(NCc2ccc(Br)cc2)cc1,n,-96,n,n,n,n,n,100,n,100
Cc1cccc(C)c1NC(=S)NNc1ncc(C(F)(F)F)cc1Cl,n,n,n,n,n,x,x,x,x,x
NCCSC1CC(=O)N(c2ccc(Cl)c(Cl)c2)C1=O (centres undefined),n,-80,n,n,n,n,n,90,n,94
O=C(COc1ncnc2ccccc12)Nc1cccc([N+](=O)[O-])c1,n,-96,n,n,n,n,n,98,n,99
COc1ccc(CNc2oc(-c3ccccc3)nc2C#N)cc1,n,-95,n,n,n,n,n,98,n,99
Cc1ccc(OCc2cc(C(=O)N(C)Cc3cc(C4CC4)n[nH]3)no2)cc1C,n,-81,n,n,n,n,n,85,n,90
CCOc1ccc(S(=O)(=O)N2CCC(C(=O)N3CCc4ccccc4C3)CC2)cc1,n,n,n,n,n,n,x,x,x,x
CCC(CC)CN1C(Nc2ccccc2)=NC[C@@H]1C,n,n,n,n,n,n,x,x,x,x
Cc1nn(-c2ccc3ccccc3c2)c(=O)c2ccccc12,n,n,n,n,n,n,x,x,x,x
O=C(O)c1ccc(NCc2cccnc2)cc1,n,n,n,n,n,n,x,x,x,x
CC1(c2ccc(Cl)cc2)NC(=O)N(CC(=O)Nc2ccc(F)cc2)C1=O (centres undefined),n,-78,n,n,n,n,n,86,n,89
CCOC(=O)c1ccccc1NC(=O)COC(=O)CCC(=O)c1ccc(C)cc1,n,n,n,n,n,x,x,x,x,x
COC(=O)c1ccc(NS(=O)(=O)c2ccccc2)o1,n,n,n,n,n,n,x,x,x,x
O=C(O)c1ccc(N/N=C/c2ccc3c(c2)OCO3)cc1,n,-85,n,n,n,86,n,98,n,98
CC[C@H](C)[C@@H]1NC(=O)c2cc([N+](=O)[O-])cc(I)c2SC[C@@H](C(N)=O)NC(=O)[C@H](CCCCN)NC1=O,x,x,n,n,n,x,x,x,x,x
COc1ccccc1N1CCN(C(=O)c2cccc(N3C(=O)NC4CC3(C)Oc3c(OC)cccc34)c2)CC1 (centres undefined),n,-83,n,n,n,n,n,n,n,n
CNc1nc(SCC(=O)Nc2ccc(Cl)c(Cl)c2)nc(N2CCOCC2)n1,n,u,n,n,n,n,n,n,n,n
O=C(NNC(=O)c1cc(-c2ccncc2)nc2ccccc12)c1cccc(Cl)c1,n,n,n,n,n,n,x,x,x,x
Cc1ccc(SCCNS(=O)(=O)c2ccc(F)cc2)cc1,n,-94,n,n,n,n,n,94,n,95
O=C(c1ccc(COc2ccc(Cl)cc2)o1)N1N=C(C(F)F)CC1(O)C(F)F (centres undefined),n,n,n,n,n,n,x,x,x,x
O=C(/C=C/c1ccccc1Cl)NCc1cccs1,n,-93,n,n,n,n,n,97,n,98
CCOC(=O)Cc1csc(NC(=O)c2ccc(N3CCOCC3)cc2[N+](=O)[O-])n1,x,x,x,n,x,x,x,x,x,x
SMILES,HIF activator,AI-2 QS mod,CHT inh,VLA-4 inh,CHT PAM,Platelet DG rel,JMH597 growth,BB721 lum counter,BB721 growth rt,JMH597 AI-2 mod
CCN(CC(=O)Nc1ccccc1C(F)(F)F)C(=O)Cc1ccccc1,n,n,n,n,n,n,x,x,x,x
CN(C)C(=O)COc1ncnc2sc(-c3ccccc3)cc12,n,-84,n,n,n,n,n,94,n,97
O=C(Nc1ccccc1)c1cccc(N2C(=O)C3C4C=CC(C4)C3C2=O)c1 (centres undefined),n,n,n,n,n,n,x,x,x,x
O=C(Cc1c(Cl)cccc1Cl)N1CCN(S(=O)(=O)c2cccs2)CC1,x,x,x,n,x,x,x,x,x,x
O=C(O)CSCC(=O)N1CCN(c2ncnc3scc(-c4ccccc4)c23)CC1,n,n,n,n,n,n,x,x,x,x
O=C(O)c1ccc(N/N=C/c2ccc(-c3ccc(Cl)cc3Cl)o2)cc1,n,-90,n,n,n,n,n,98,n,97
CC(=O)Nc1ccc(NC(=O)c2c(C)c(-c3ccccc3)nc3ccccc23)cc1,n,n,n,n,n,n,x,x,x,x
NCCCCCc1cn(CC(=O)NCCCCCCCCCCC(=O)N2CCNCC2)nn1,x,x,n,n,n,x,x,x,x,x
CC1CCC2(CC1)NC(=O)N(CC(=O)Nc1sc3c(c1C(N)=O)CCC3)C2=O (centres undefined),n,n,n,n,n,n,x,x,x,x
N#Cc1nc(-c2ccccc2)oc1NCc1ccco1,n,u,n,n,n,n,n,90,n,93
Cc1ccc(CNC(=O)Nc2ccccc2)cc1,n,-91,n,n,n,x,n,97,n,97
Cc1ccc(NC(=O)Cn2nnc3ccccc3c2=O)cc1C,n,-93,n,n,n,n,n,99,n,99
COC(=O)c1ccc(-c2noc(CN3C[C@H]4CC[C@H]3C4)n2)cc1,n,-84,n,n,n,n,n,94,n,96
Cc1ccc(CNC(=O)Nc2ccc(Cl)cc2)cc1,n,-83,n,n,n,n,n,86,n,90
COc1cccc(CNC(=S)NC2CCCC2)c1,n,n,n,n,n,n,x,x,x,x
Cc1ccccc1-c1nnc(SCc2ccccc2F)o1,n,-81,n,n,n,n,n,95,n,96
O=C(NCC1CC1)Nc1cccc(C(F)(F)F)c1,n,n,n,n,n,n,x,x,x,x
O=C(Cn1nnc2ccccc2c1=O)Nc1ccc(S(=O)(=O)N2CCOCC2)cc1,n,-97,n,n,n,n,n,99,n,100
O=C(COC(=O)c1ccc(O)cc1)Nc1cc(S(=O)(=O)N2CCOCC2)ccc1Cl,x,x,x,n,x,x,x,x,x,x
C(=C\c1nc(-c2ccccc2)no1)/c1ccccc1,n,-88,n,n,n,n,n,95,n,96
COc1cccc(OCc2cc(/C=N/Nc3ccc(C(=O)O)cc3)ccc2OC)c1,n,-84,n,n,n,65,n,92,n,95
